SMN2 splice enh: enhancers of SMN2 splice variant expression; 210,000 tested, 2.8% active; HEK293 SMN2-luciferase splicing reporter, luminescence, 30-36 h; AID 1458; Potency, µM (series often up to 46.1 µM), for the others: at the highest dose activity change, positive = activation, actives largely listed as activators; note: % of control where 0% means no effect; nearly all actives have a fitted effect of over 55% in size
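HEK293 cells carry an SMN2 minigene-luciferase reporter in which exon 7 inclusion puts luciferase in frame. Cells were seeded at 2000 cells/well, attached for 10-12 hours, then exposed to compounds for 30-36 hours at 37C before ONE-Glo luminescence.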
Rab9 prom act: Rab9 promoter activation. Huh7 Rab9 promoter-luciferase reporter, luminescence, 24 h. Potency, µM (titrated, usually from 9.22 µM), for the others: top-dose activation, negative = inhibition, most hits filed as activators. 320,000 tested, 2.8% active; note: % of control where 0% means no effect; nearly all actives have a fitted effect of over 60% in size
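Luminescence from Amplite-detected luciferase (10 minutes, ambient) reports Rab9 promoter activation. Before that, stable Rab9-luciferase Huh7 cells (1500/well, reduced-serum OP-MEM I plus 10% FBS) were exposed to compound for 24 hours at 37C.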
FLuc counter: inhibits or activates purified firefly luciferase, miR-21 counter-screen; P08659; purified FLuc, Km substrates, luminescence inhibition; Potency, µM (titrated, usually from 57.5 µM), inactives show top-dose activity change, negative = inhibition, actives largely listed as inhibitors; 360,000 tested, 6.9% active;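 note: plate controls were vehicle for no effect and reference inhibitor for full effect; nearly all actives have a fitted effect of over 55% in size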
Target sequence (P08659 whole entry, looked up): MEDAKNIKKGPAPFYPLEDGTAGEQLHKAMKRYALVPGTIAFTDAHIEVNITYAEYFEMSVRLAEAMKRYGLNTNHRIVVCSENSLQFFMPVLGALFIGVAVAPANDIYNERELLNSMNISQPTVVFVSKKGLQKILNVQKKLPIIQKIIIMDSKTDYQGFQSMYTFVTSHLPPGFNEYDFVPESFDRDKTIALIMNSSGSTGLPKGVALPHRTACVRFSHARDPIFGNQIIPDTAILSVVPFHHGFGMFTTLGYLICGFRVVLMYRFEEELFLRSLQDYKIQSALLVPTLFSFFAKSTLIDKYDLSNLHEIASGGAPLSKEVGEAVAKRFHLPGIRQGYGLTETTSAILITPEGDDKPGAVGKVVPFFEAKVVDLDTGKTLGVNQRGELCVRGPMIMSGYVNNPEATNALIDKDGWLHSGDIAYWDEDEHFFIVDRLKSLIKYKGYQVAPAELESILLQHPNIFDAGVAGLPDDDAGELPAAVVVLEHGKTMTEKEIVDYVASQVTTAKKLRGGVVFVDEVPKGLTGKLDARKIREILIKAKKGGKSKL
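Purified P. pyralis luciferase, 10 nM final, with Km-level 10 uM D-luciferin and 10 uM ATP in 50 mM Tris acetate pH 7.5, 10 mM Mg acetate, 0.01% Tween-20, 0.05% BSA; 6-point qHTS titration about 60 µM downward; luminescence read.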
NPC1 promoter act: activators of NPC1 promoter. Huh7 NPC1 promoter luciferase reporter, 24 h. Potency, µM (top dose mostly 9.22 µM), without a hit: top-dose activation, most hits filed as activators. 320,000 tested, 2.4% active; note: % of control where 0% means no effect; nearly all actives have a fitted effect of over 60% in size
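Readout is luciferase luminescence, reflecting NPC1 promoter activation in stably transfected Huh7 cells after 24 h compound exposure at 37 °C in reduced-serum medium with 10% FBS.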
ELG1 genotoxic: induces genotoxicity in HEK293T cells with luciferase-tagged ELG1. HEK293T ELG1-luciferase reporter, luminescence, 16 h. Potency, µM (doses to about 46 µM), inactives show at the highest dose activity change, positive = activation, usual class: activators. 330,000 tested, 1.3% active. AID 504466; note: % of control where 0% means no effect; nearly all actives have a fitted effect of over 60% in size
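DMSO vehicle served as control against compound-treated ELG1-luciferase HEK293T cells; exposure lasted 16 hr at 37 °C and 5% CO2, followed by ONE-Glo luminescence detection after 30 min.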
* hit, by the source's call; ? = inconclusive; · = no result given; [ ] = dose if it differs, or a comment. An excerpt weighted towards active compounds, which were near 7.4% of everything screened. Calls come from the whole dose curve; as a rule, active = well fitted curve in the direction sought with a large enough effect; inconclusive = small, poorly fitted or top-dose-only effect, or another doubt; inactive = no such curve, though single readings can be large; an effect the other way counts as inactive or inconclusive. Potency is the fitted concentration of half-maximal effect.

SMILES | SMN2 splice enh | Rab9 prom act | FLuc counter | NPC1 promoter act | ELG1 genotoxic
COc1ccc(Nc2oc(-c3ccc(OC)cc3)nc2C#N)cc1 | · | 3.5µM* | 2.4µM* | ? | ?
COc1cc(OC)cc(C(=O)OCC(=O)Nc2ccc3[nH]c(=O)[nH]c3c2)c1 | · | 3% | 6% | 3% | 1%
CC1CC(C)CN(C(=O)CNC(=O)c2sc3ccccc3c2Cl)C1 (configuration not stated) | · | 13% | ? | 5% | -1%
FC(F)(F)c1cc(CN2CCCC3(CCNCC3)C2)cc(C(F)(F)F)c1 | -2% | · | · | · | ·
COc1ccc(C(=O)Oc2c(Sc3ccc(C)cc3)c(C)nn2C(C)(C)C)c(OC)c1 | -17% | · | -6% | · | ·
Cc1cc2nc(N3CCN(C(=O)c4cccs4)CC3)sc2cc1C | · | 2.8µM* | ? | 4µM* | 10%
N#Cc1ccccc1NC(=O)C(=O)NCC(c1cccnc1)N1CCc2ccccc21 (configuration not stated) | · | · | -2% | · | ·
N/C(=N\OC(=O)c1cc(Br)ccc1Cl)c1cccnc1 | 19% | ? | 21µM* | ? | 12%
Cc1sc2c(c1C)C(=O)NC(c1cccc(O)c1)N2 (configuration not stated) | ? | 8% | 15µM* | 0% | 3%
CC1=C2[C@H](/C=C(\C)C(=O)O)CC[C@@H](C)[C@H]2CC1 | -1% | · | · | · | ·
Cc1ccc(-c2csc(NC(=O)CSc3nc4ccccc4o3)n2)cc1 | 14µM* | 25% | · | 26% | ?
O=C(O)CCC(=O)Nc1cccc(-c2csc(-c3ccccc3)n2)c1 | -14% | -7% | 7.6µM* | -13% | -2%
COc1ccc2oc(C(=O)C3CC3)c(N)c2c1 | ? | ? | 13µM* | ? | ?
COc1ccc(S(=O)(=O)c2c(Nc3ccc(C)cc3C)sc(C(=O)c3ccc(F)cc3)c2N)cc1 | · | · | 0% | · | ·
CCCC(=O)Oc1ccc(-c2nccc(C(OC)OC)n2)cc1 | -1% | ? | 13µM* | 7% | 12%
COc1ccc(C(=O)Nc2nc3ccccc3[nH]2)cc1OC | 11µM* | 2.8µM* | 15µM* | 2.8µM* | ?
Cc1cc(NC(=O)c2cccc([N+](=O)[O-])c2)no1 | · | 0% | 0% | -2% | 6%
CCN(CC)c1ccc(NC(=O)c2c(C)nn(-c3ccc(F)cc3)c2-n2cccc2)c(C)c1 | · | · | -6% | · | ·
COc1cc2c(cc1NC(=O)CSCC(=O)O)oc1ccccc12 | 9% | -1% | 21µM* | 12% | -1%
CCc1ccc(NC(=S)N2CCCC2)cc1 | · | ? | 21µM* | ? | 18µM*
CC(C)COC(=O)/C(C#N)=C\c1ccc(-c2ccccc2Cl)o1 | -2% | · | ? | · | ·
CN(C)C=NC(=O)c1cc2c(n(-c3ccccc3)c1=O)CC(C)(C)CC2=O | -1% | · | -5% | · | ·
CCCSc1nnc(NC(=O)Nc2ccc(C)cc2)s1 | · | -2% | 0% | 2% | -3%
CC(C)(C)OC(=O)N1CCC(c2c(C(=O)NCCN3CCC(Cc4ccccc4)CC3)cnn2-c2cccc(Cl)c2)CC1 | · | · | -3% | · | ·
Cc1ccc(NC(=O)c2cccs2)cc1[N+](=O)[O-] | · | 27% | 21µM* | 21% | -1%
SMILES | SMN2 splice enh | Rab9 prom act | FLuc counter | NPC1 promoter act | ELG1 genotoxic
Cc1ccc(C(C2C(=O)CC(C)(C)CC2=O)C2C(=O)CC(C)(C)CC2=O)s1 | -2% | 0% | 21µM* | 1% | 4%
CC12C=CC(=O)C=C1CCC1C2=CCC2(C)C1CC[C@@H]2C(=O)CN1CCN(c2cc(N3CCCC3)nc(N3CCCC3)n2)CC1 (some centres not stated) | -14% | · | · | · | ·
COc1cccc(OCc2nc3ccccc3[nH]2)c1 | 13µM* | 3.5µM* | 6.7µM* | 3.2µM* | ?
Cc1ccccc1NC(=O)Nc1nc2ccc(S(C)(=O)=O)cc2s1 | ? | ? | -14% | 4µM* | 3%
Cc1cccn2c(=O)c(/C=C(\C#N)c3nc4ccccc4n3C)c(Oc3ccc(Br)cc3)nc12 | 6% | · | -6% | · | ·
O=C(CSc1nnc2ccc3ccccc3n12)Nc1ccccc1Cl | · | · | 17µM* | · | ·
CCSc1nnc(NC(=O)c2cc(C)nc3ccccc23)s1 | -4% | -5% | 4% | -3% | 0%
COc1ccc(N2CCN(C(=O)c3cccn4c(=O)c5ccc(Cl)cc5nc34)CC2)cc1 | · | · | 2% | · | ·
CCOC(=O)c1snc(C(=O)NC2CCCCC2)c1N | · | 3.5µM* | 13µM* | ? | 8.2µM*
O=C(Nc1cccc2ccccc12)c1ccc(F)cc1 | · | 22% | ? | 0% | 0%[9.26 µM]
O=C(NNC(=O)c1cc(-c2ccc(Cl)cc2Cl)nc2ccccc12)Nc1ccccc1 | -2% | -4% | 6.7µM* | -6% | 3%
C=CCC(C)(O)c1cccs1 (configuration not stated) | -1% | · | · | · | ·
O=C1c2ccccc2CC1Sc1nnc(-c2ccccn2)o1 (configuration not stated) | 17% | 25% | 12µM* | 17% | 8%
COc1ccc(NS(=O)(=O)c2cnc(N)nc2)cc1Cl | · | · | 3% | · | ·
O=Nc1c(O)[nH]c2ccccc12.[Cu].[O-]/N=C1/C(=[OH+])Nc2ccccc21 | -6%[9.22 µM] | · | · | · | ·
CCOC(=O)CSc1nc2cc(OCC)ccc2cc1C#N | 22µM* | 2.8µM* | 4.3µM* | ? | 8.2µM*
c1ccc(-c2ccc(-c3nccc4ccccc34)[nH]2)cc1 | · | 1µM* | 0.15µM* | ? | ?

Source: PubChem (National Center for Advancing Translational Sciences (NCATS))
